# Assay outcomes (PubChem BioAssay)
# PTHR1 agonist: PTHR1 (human) receptor agonism; Potency, µM (doses to about 115 µM), without a hit: at the highest dose activation, hits mostly activators; Q03431; 410,000 tested, 0.075% active; HEK293 GP2 PTHR1 cells, GloSensor cAMP luminescence, 1 h; also: potency is read from the fitted curve at half-maximal effect; nearly all actives have a fitted effect of over 55% in size
# Target sequence (Q03431 whole entry, looked up): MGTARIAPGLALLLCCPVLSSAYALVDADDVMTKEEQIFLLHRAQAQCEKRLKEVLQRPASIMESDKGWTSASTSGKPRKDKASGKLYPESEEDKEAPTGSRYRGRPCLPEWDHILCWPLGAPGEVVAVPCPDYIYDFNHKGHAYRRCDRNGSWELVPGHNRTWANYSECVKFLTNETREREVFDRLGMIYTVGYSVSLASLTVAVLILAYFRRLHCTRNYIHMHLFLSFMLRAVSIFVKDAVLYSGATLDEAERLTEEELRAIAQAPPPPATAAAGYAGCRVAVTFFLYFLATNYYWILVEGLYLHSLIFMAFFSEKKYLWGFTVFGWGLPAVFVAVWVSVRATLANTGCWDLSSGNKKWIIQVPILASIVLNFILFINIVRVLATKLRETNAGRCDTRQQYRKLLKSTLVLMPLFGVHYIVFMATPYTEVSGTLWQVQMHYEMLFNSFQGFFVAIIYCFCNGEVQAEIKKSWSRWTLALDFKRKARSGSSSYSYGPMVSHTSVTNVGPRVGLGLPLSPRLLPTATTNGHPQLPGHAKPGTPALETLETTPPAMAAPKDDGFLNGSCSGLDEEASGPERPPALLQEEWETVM
#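 HEK-293-derived GP2 cells expressing PTHR1 and a GloSensor cAMP reporter, 3,000/well, plated overnight, given luciferin plus IBMX (each 0.5 mM as added) for 1 h at 37 °C, then compound for 1 h at 37 °C. Luminescence was read after 15 min at room temperature.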
# FUS suppressor: rescues growth of FUS-expressing yeast; S. cerevisiae FUS-expressing, growth rescue, OD600, 24 h; Potency, µM (top dose mostly 76.6 µM), most hits filed as activators; 390,000 tested, 0.24% active;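 also: potency is read from the fitted curve at half-maximal effect; plate controls were DMSO vehicle for no effect and reference control for full effect; nearly all actives have a fitted effect of over 55% in size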
#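 Quantitative HTS measuring growth restoration of FUS-toxic yeast. Galactose-induced cells (OD 0.005) were exposed 24hr at 30C to compounds at several concentrations, then absorbance at 600 nm was recorded.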
# TDP43 rescue: TDP-43 toxicity inhibition in yeast; TDP-43 expressing yeast growth rescue, BacTiter-Glo, 24 h; Potency, µM (highest dose often 46.1 µM), inactives show at the top dose growth rescue (activation), actives largely listed as activators; 410,000 tested, 1.8% active; AID 652104; also: potency is read from the fitted curve at half-maximal effect; % of control where 0% means no effect; nearly all actives have a fitted effect of over 50% in size
#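 Yeast cells expressing TDP-43 under galactose induction are exposed to compounds for 24 hr at 30 deg C. BacTiter-Glo luminescence measures growth, so protective compounds score as activators.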
# Abeta yeast res: compounds reversing amyloid beta toxicity in yeast; yeast expressing A-beta42, growth rescue, OD600, 48 h; response scale: 0% DMSO, 100% iron-clioquinol control; Potency, µM (series often up to 46.1 µM), usual class: activators; 410,000 tested, 0.063% active; AID 1347071; also: potency is read from the fitted curve at half-maximal effect; nearly all actives have a fitted effect of over 55% in size
#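 Yeast A-beta toxicity model in growth medium with pinned compounds, 48 h at 30 C; growth read as absorbance at 600 nm. Normalized to FeCl3/clioquinol equimolar mix (positive) and DMSO (negative).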
# LDHA block: LDHA (human) enzyme inhibition | P00338 | purified LDHA, NADH/diaphorase-resazurin fluorescence; stronger effect = lower value | activity change, % (values are at about 110 or 230 µM) | 480,000 tested, 0.15% active | AID 1347041; in the data active = activity change below about -30%; inconclusive = mostly about -25% to -30%;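 also: plate controls were DMSO wells for no effect and wells without enzyme for full effect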
#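 Human LDH5 at 2 nM final in Tris HCl pH 7.4 with 0.06 mM NADH and 0.2 mM pyruvate, reacted 5 minutes at room temperature. Remaining NADH coupled via diaphorase/resazurin; resorufin fluorescence read at 0 and 20 minutes, normalized to enzyme-free and DMSO wells.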
# aSyn yeast inh: rescues yeast growth from alpha-synuclein toxicity | Yeast expressing alpha-synuclein, growth rescue, BacTiter-Glo, 24 h | Potency, µM (series often up to 46.1 µM), without a hit: top-dose growth rescue (activation), most hits filed as activators | 370,000 tested, 0.14% active | AID 652106; also: potency is read from the fitted curve at half-maximal effect; % of control where 0% means no effect; nearly all actives have a fitted effect of over 65% in size
#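 Galactose-induced alpha-syn yeast (OD600=0.02, raffinose-pregrown) + pinned cpd, 24 hr, 30 deg C; growth by BacTiter-Glo luminescence. Growth restoration scores as activation.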
# Numbers without * were called inactive; i = inactive; ? = inconclusive; . = not tested or not shown; [ ] = dose if it differs, or a comment. Rows were chosen to be rich in hits. Some 1.9% of all compounds tested hit in one or more screens of this group. Unless noted, calls follow the shape of the dose curve; as a rule, active = well fitted curve in the direction sought with a large enough effect; inconclusive = small, poorly fitted or top-dose-only effect, or another doubt; inactive = no such curve, though single readings can be large; an effect the other way counts as inactive or inconclusive.
SMILES,PTHR1 agonist,FUS suppressor,TDP43 rescue,Abeta yeast res,LDHA block,aSyn yeast inh
COc1ccc(S(=O)(=O)N(C)Cc2cccs2)cc1Br,i,i,15.8µM*,i,-8.1,12.5%
Cc1cc(F)ccc1NS(=O)(=O)c1c(C)nc2scc(C)n2c1=O,-16.6%,i,20µM*,i,-10.5,-8.4%
CCCC(=O)OC1=C(C(C)=O)N(Cc2ccccc2)S(=O)(=O)c2ccccc21,i,i,11.2µM*,i,-0.5,.
CCCOc1ccc(-c2nc(C#N)c(N3CCN(Cc4ccccc4)CC3)o2)cc1,.,.,.,.,-18.7,.
COc1ccc(CNC(=O)c2ccc3c(c2)N=C(C)c2c(C)ccc(C)c2S3)cc1,-2.4%,?,12.6µM*,i,-4.3,11.7%
N/C(=N\OC(=O)c1cccc(Br)c1)c1ccccc1,-9.3%[57.5 µM],i,12.6µM*,i,-5.8,-22.4%
O=C(Nc1ccc(Cl)c(Cl)c1)c1cccnc1,-75.6%,i,17.8µM*,i,-2.0,-1.3%
COc1ccc(NC(=O)N2CCN(S(=O)(=O)c3ccc4c(ccn4C)c3)CC2)c(OC)c1,-78.3%,12.6µM*,0.0%,i,5.5,1.7%
CCCCN1C(C(=O)c2ccccc2)=C(OC(=O)CC)c2ccccc2S1(=O)=O,-93.0%,i,22.4µM*,i,2.6,.
NC(=O)c1ccsc1NC(=O)COC(=O)Cc1ccccc1[N+](=O)[O-],-76.8%,i,4.6%,i,-2.3,4.0%
CCCOc1ccc(C2(C(=O)O)CCCC2)cc1,i,i,12.6µM*,i,-5.7,12.9%
CCOC(=O)c1cnc2c(OC)cccc2c1Nc1ccccc1C(=O)O,.,.,.,.,-11.1,.
COc1ccc(-c2nc(CS(=O)CC(=O)NCCCOC(C)C)c(C)o2)cc1OC (stereo not given),.,.,.,.,9.9,.
Cc1ccc(CNC(=O)c2ccc(N3CCC4(CC3)CC(c3ccccc3)=NO4)c(NC(=O)c3ccco3)c2)cc1,-22.2%,17.8µM*,20.8%,i,-15.2,-1.9%
Cc1cc(C2=NNC(=Nc3ccccc3)SC2)c(C)n1CC1CCCO1 (stereo not given),.,.,.,.,-36.3*,.
Cc1nc(-c2ccccn2)nc(SCC(=O)c2ccccc2)c1Cl,-19.1%,i,17.8µM*,i,-7.7,7.4%
O=C(O)c1cc2[nH]c3c(c2cc1Cl)CCCC3,-3.8%,i,.,i,-6.8,20µM*
COc1cccc(/C=C2\CCC(C3CCCC3)C2=O)c1OC (stereo not given),-23.3%,7.94µM*,?,i,1.8,-9.7%
O=C(O)c1ccc(COc2ccc(F)c(Cl)c2)o1,.,.,.,.,-2.9,.
COc1ccc(OC)c(NC(=O)N2CCN(S(=O)(=O)c3ccc4c(ccn4C)c3)CC2)c1,-16.2%,?,18.5%,i,2.5,?
CCOC(=O)c1ccc(NCCOC)c([N+](=O)[O-])c1,i,i,?,i,-3.2,-1.5%
O=S(=O)(Nc1cccc2c1CCCC2)c1cccc(F)c1,.,.,.,.,0.6,.
CCN(CC)c1ccc(-c2nnc(SCCS(=O)(=O)c3ccccc3)o2)cc1,.,.,.,.,-9.2,.
N#C/C(=C/c1ccc(OC(F)F)cc1)c1ccccn1,.,.,.,.,8.2,.
CCCNc1c(NS(=O)(=O)c2ccc(F)cc2)c(=O)oc2ccccc12,.,.,.,.,-3.9,.
O=C(Nc1ccccc1NC(=O)c1ccco1)c1ccccc1,?,i,-9.8%,i,-7.1,-6.4%
CCN(CC)CCN1C(=O)C(=O)/C(=C(/O)c2ccc(C)cc2)C1c1cccnc1 (stereo not given),i,i,6.7%,i,1.0,1.0%
Cn1c(NCCN2CCCC2)nc2cc(-c3ccccc3)sc2c1=O,-22.3%,i,6.8%,i,-5.5,0.9%
